Assay outcomes deposited in PubChem by several laboratories.
SRC1 inh: inhibitors of human steroid receptor coactivator 1 (SRC1); inhibition, % at 3.6 µM; HEK293 GAL4-SRC1 luciferase reporter, luminescence; AID 588354; 0.12% of 360,000 active;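 active = inhibition above the campaign mean plus 3 SD, with each screening campaign given its own cutoff, cut at about 60% in these data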;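 also: 0% = DMSO treated cells and 100% = gossypol at 36 µM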
NCOA3 inh: inhibitors of human steroid receptor coactivator 3 (SRC3). HEK293 GAL4-SRC3 luciferase reporter, luminescence. inhibition, % at 3.6 µM. 0.17% of 360,000 active;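 active = inhibition above a per-campaign cutoff, the mean of all compounds plus 3 SD, cut at about 60% in these data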;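 also: 0% = DMSO-treated cells and 100% = gossypol-treated cells at 36 µM; higher means less SRC3-driven luciferase light from the GAL4 reporter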
NR5A2 inv ag: suppresses constitutive activity of human LRH-1. AID 602396. 0.13% of 360,000 active. inhibition, % at 3.6 µM. HEK293T StAR-luciferase reporter, LRH-1 transfected, 24 h. O00482;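 active = inhibition above the mean inhibition of all tested compounds plus 3 SD, cut at about 73% in these data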;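 also: 0% = DMSO wells and 100% = reporter-only cells lacking LRH-1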
Gli-Sufu antag: blocks Gli-Sufu signaling in a luciferase reporter | inhibition, % at 5 µM | Sufu-KO-LIGHT fibroblasts, Gli luciferase reporter luminescence | 0.74% of 340,000 active;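 active = inhibition above about 55%, limit read from the data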;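 also: 0% = DMSO-treated cells and 100% = wells with medium but no cells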
NCOA2 inhibitor: inhibits human steroid receptor coactivator 2; HEK293 GAL4-SRC2 luciferase reporter, luminescence; inhibition, % at 9 µM; 0.17% of 370,000 active; AID 651957;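 active = inhibition above the mean inhibition of all tested compounds plus 3 SD, set per campaign, cut at about 52% in these data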;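 also: 0% = DMSO treated cells and 100% = cells given Gossypol at 36 µM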
Target sequence (Q15596 whole entry, looked up, the tested form may be a part): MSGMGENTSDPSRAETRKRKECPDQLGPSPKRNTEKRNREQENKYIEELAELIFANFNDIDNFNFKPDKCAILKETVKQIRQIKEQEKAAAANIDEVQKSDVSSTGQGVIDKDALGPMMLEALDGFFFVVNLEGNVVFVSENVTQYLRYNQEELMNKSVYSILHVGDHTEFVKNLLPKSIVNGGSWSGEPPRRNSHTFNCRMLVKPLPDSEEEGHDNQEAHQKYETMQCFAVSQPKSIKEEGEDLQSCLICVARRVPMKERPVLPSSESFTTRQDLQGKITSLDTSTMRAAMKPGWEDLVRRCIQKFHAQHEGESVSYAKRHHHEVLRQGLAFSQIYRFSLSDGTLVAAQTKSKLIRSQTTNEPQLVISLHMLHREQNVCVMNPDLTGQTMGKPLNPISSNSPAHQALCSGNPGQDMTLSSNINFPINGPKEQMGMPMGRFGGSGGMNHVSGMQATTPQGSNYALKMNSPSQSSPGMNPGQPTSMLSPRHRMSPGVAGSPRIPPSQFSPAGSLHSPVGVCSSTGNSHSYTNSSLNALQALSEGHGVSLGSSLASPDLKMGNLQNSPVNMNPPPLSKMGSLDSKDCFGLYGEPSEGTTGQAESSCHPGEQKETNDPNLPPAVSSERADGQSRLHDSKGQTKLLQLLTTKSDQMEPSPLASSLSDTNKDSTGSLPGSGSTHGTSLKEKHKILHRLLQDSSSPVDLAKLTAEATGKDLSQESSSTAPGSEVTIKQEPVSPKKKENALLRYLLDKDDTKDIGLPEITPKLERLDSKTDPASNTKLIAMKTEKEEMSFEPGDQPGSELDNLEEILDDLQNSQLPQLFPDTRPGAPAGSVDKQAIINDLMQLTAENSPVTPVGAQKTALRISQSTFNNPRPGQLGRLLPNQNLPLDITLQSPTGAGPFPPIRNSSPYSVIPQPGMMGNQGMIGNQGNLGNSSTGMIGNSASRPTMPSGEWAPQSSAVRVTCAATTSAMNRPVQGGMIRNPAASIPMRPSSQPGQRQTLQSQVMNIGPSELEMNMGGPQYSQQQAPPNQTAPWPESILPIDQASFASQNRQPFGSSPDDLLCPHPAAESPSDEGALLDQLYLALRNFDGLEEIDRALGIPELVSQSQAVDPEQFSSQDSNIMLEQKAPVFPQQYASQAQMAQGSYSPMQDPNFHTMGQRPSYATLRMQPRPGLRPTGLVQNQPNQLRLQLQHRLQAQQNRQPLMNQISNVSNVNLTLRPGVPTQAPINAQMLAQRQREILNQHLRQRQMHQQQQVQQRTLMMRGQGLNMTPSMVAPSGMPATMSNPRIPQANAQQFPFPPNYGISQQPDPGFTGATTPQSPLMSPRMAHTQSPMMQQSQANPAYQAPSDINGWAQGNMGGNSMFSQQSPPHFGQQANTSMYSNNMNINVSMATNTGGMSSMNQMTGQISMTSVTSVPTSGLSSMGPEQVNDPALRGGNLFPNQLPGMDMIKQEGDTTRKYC
COUP-TFII inh: blocks human COUP-TFII nuclear receptor | 0.7% of 370,000 active | P24468 | AID 686940 | inhibition, % at 8.6 µM | HEK293T NGFI-A luciferase reporter, luminescence;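 active = inhibition above a per-plate cutoff, mean inhibition of test wells between control levels plus 3 SD, cut at about 38% in these data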;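 also: cells cotransfected with COUP-TFII expression vector driving the NGFI-A reporter; 0% = median of COUP-TF2 test wells and 100% = reporter-only cells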
Gli-Sufu confirm: Gli-SUFU antagonism confirmation, single concentration; AID 602428; Sufu-KO-LIGHT cells, Gli luciferase reporter, luminescence; inhibition, % at 5 µM; 40% of 2,500 active; shares compounds with Gli-Sufu antag;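 active = mean inhibition at 5 µM reaching about 45%, limit read from the data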;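 also: plate controls were DMSO-treated cells for no effect and wells lacking cells for full effect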
SufuKO cytotox: cytotoxicity counter-screen for Gli-SUFU antagonists; shares compounds with Gli-Sufu antag; Sufu-KO-LIGHT cells cytotoxicity, ATP luminescence; cytotoxicity, % at 5 µM; 32% of 2,500 active; AID 651994;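 active = mean cytotoxicity at 5 µM above about 25%, limit read from the data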;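 also: cells exposed to compound overnight for roughly 16 to 18 hours; plate controls were DMSO wells with cells for no effect and medium without cells for full effect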
Wnt3a cs: inhibits Wnt3a reporter, counter-screen for Gli-SUFU antagonists; Wnt-LIGHT cells, Wnt3a-driven luciferase reporter, luminescence; inhibition, % at 6.25 µM; AID 651995; 20% of 2,500 active; shares compounds with Gli-Sufu antag;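 active = mean inhibition above about 25%, limit read from the data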
Active calls of the source: *; . = no result given. Rows were chosen to be rich in hits. Some 1.3% of all compounds tested hit in one or more screens of this group.

SMILES	SRC1 inh	NCOA3 inh	NR5A2 inv ag	Gli-Sufu antag	NCOA2 inhibitor	COUP-TFII inh	Gli-Sufu confirm	SufuKO cytotox	Wnt3a cs
O=C(Nc1ccc(F)cc1F)C1CCCN1S(=O)(=O)c1cccnc1 (stereo not drawn)	.	.	.	.	19	4	.	.	.
COCCN(Cc1cc2c(C)cc(C)cc2nc1Cl)C(=O)c1ccccc1F	0	8	13	58*	-13	9	26	15	-27
CN(C)C(CNc1ncnc2sccc12)c1ccccc1 (stereo not drawn)	11	3	-4	13	-4	-36	.	.	.
CCOCCOC(=O)c1[nH]c2c(c1C)C(=O)CC(c1cccs1)C2 (stereo not drawn)	10	-1	28	31	27	-41	.	.	.
N#Cc1c(C(F)(F)F)cc(-c2cccs2)nc1SCc1cccnc1	10	11	6	22	-9	4	.	.	.
Cc1cccc(CSC(Nc2ccc(F)cc2)=C(C#N)C#N)c1	17	17	49	56*	-7	30	62*	24	52*
COc1cc2[nH]c(C(=O)Nc3ccc4c(c3)OCCO4)cc2c(OC)c1OC	15	7	-17	-3	2	-28	.	.	.
CC[C@H](C)[C@@H](C(=O)NCCCCCCCCCCC(=O)N1CCN(C(=O)OC(C)(C)C)CC1)n1cc(CCCCCNC(=O)OC(C)(C)C)nn1	9	21	9	57*	24	13	68*	15	37*
N#CC1=C(N)C(C#N)(C#N)[C@H](c2cccnc2)[C@H]2CN(C(=O)OCc3ccccc3)CC=C12	-17	2	11	-10	-17	8	.	.	.
COc1cccc(C(=O)Nc2cccc(-c3nnc(-c4ccco4)o3)c2)c1	-5	1	-16	-24	-34	12	.	.	.
O=C(NCCc1ccccc1)O[C@H]1CC[C@@]23CCCN2C(=O)CCC[C@H]3C1	.	.	.	.	.	15	.	.	.
COc1ccc(C(CNc2ncnc3sccc23)N(C)C)cc1OC (stereo not drawn)	-22	3	15	-10	-21	-6	.	.	.
O=C(CCC1CCCCC1)Nc1cccnc1	-12	1	-15	56*	-21	1	19	-9	-22
COC(CNC(=O)C(=O)Nc1cc2c3c(c1)CCN3C(=O)CC2)OC	9	6	4	98*	-12	0	25	-1	16
C#CCNC(=O)C[C@H]1C[C@@]2(C(=O)OC)C(=C[C@H](C3CCCC3)O[C@@H]2C)N(Cc2ccccc2)C1=O	.	.	.	.	-7	-17	.	.	.
O=C(CN(CCc1ccccc1)S(=O)(=O)c1ccc(Cl)s1)N1CCOCC1	.	.	.	.	-4	17	.	.	.
COC(=O)Cc1[nH]n(-c2nc3ccccc3s2)c(=O)c1C(C)=Nc1ccc(C)cc1	5	44	-18	90*	11	6	94*	14	106*
Cc1n[nH]c(C)c1S(=O)(=O)NCCc1cccc(F)c1	.	.	.	.	-28	7	.	.	.
C=CCOc1ccccc1CNCCc1ccc(S(N)(=O)=O)cc1	16	20	10	10	9	8	.	.	.
COc1ccc(N2CCc3c(C)nc4c(OC)cc(OC)cc4c32)cc1	3	19	26	54	-152	-12	27	5	-42
CN(C)/C=C1/NC(=S)NC1=O	7	17	-1	63*	4	-16	10	3	14
CCCCNS(=O)(=O)CC1NCCc2ccccc21 (stereo not drawn)	.	.	.	.	1	8	.	.	.
N#Cc1ccc(-c2cccs2)nc1SCc1cccnc1	-28	-8	23	60*	-17	-24	34	55*	-39
CCCc1c(CC)c(=N)c2ccccc2n1C	13	-8	8	51	.	.	59*	24	1
CCOC(=O)[C@@]12CCCC3=C1N(CCC3)C(=O)[C@H]2CC(=O)N1CCN(C(=O)c2ccco2)CC1	.	.	.	.	15	-13	.	.	.
